Assay results from PubChem BioAssay AID588519 (ICCB-Longwood Screening Facility, Harvard Medical School, 2011).
About 1,000 (0.67%) of roughly 150,000 compounds were called active. This is one part of a sample in which actives are shown more often than they occur. No stated cut-off is given here; in the data, active means % elongation below about 90%; inactive means the rest, inconclusive results apart.

Molecular target: Genome polyprotein (Poliovirus type 1 (strain Mahoney)) (UniProt P03300)
Assay: inhibitors of poliovirus polymerase RNA elongation – biochemical, fluorescence polarization, total intensity, primary screen (AID 588519); on z-score: compound at 16.7 µg/mL
Conditions: stronger effect = lower value; for % elongation: compound at 16.7 µg/mL; for z-score: measured here: FP z-score
[1] = measured here: total intensity read-out

Genome polyprotein (Poliovirus type 1 (strain Mahoney)), sequence (P03300 1749-2209 limits assumed): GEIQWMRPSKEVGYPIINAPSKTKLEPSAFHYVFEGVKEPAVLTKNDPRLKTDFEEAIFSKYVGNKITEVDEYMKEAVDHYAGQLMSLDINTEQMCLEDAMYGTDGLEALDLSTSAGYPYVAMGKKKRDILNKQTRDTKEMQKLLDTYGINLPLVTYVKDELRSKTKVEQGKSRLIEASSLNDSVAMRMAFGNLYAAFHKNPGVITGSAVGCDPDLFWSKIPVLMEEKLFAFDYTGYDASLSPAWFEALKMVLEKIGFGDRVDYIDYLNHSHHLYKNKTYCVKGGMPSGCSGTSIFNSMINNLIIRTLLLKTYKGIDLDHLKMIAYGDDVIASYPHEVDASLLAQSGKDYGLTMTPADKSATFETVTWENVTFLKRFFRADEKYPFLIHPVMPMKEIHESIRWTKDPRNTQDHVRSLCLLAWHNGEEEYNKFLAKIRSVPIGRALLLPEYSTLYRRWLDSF

Row | Compound | % elongation | z-score | % elongation [1]
1 | CC1(C)CC(=O)C=C(Nc2sc3c(c2C#N)CCCC3)C1 | 98% (inactive) | -1 | 97%
2 | O=C(/C=C/c1c(Cl)nc2sccn12)NCc1ccc2c(c1)OCO2 | 97% (inactive) | -0.6 | 102%
3 | Clc1nc2ccccc2c(N2CCCCC2)c1CNC1CC1 | 104% (inactive) | 0.8 | 105%
4 | Cc1nc2ccccc2nc1OCC(=O)N(C1CCCCC1)C1CCCCC1 | 99% (inactive) | -0.3 | 97%
5 | c1ccc2cc3cnccc3cc2c1 | 100% (inactive) | -0.3 | 102%
6 | CCCC(=O)Nc1ccc(C(=O)CSc2nnc(Cc3ccccc3)o2)cc1 | 106% (inactive) | 0.3 | 106%
7 | O=C(C1CCN(S(=O)(=O)c2ccc3[nH]c4c(c3c2)CCCCC4)CC1)N1CCCC1 | 100% (inactive) | -1 | 97%
8 | Cc1ccc(NC(=O)C2C3C=CC4(O3)C2C(=O)N(CCCN2CCOCC2)C4C(=O)NC2CCCC(C)C2C)cc1Cl (centres undefined) | 101% (inactive) | 0.1 | 103%
9 | Cc1c(S(=O)(=O)O)oc2c1C(=O)C(=O)c1c-2ccc2c1CCCC2(C)C | 87% (active) | -1.4 | 88%
10 | Cc1ccc(C)c(NC(=O)C(c2ccccc2)N2CCCCC2C(N)=O)c1 (centres undefined) | 97% (inactive) | -0.5 | 103%
11 | CCOC(=O)c1c(C)c(-c2ccccc2)n(CC(=O)N2CCN(c3ccccn3)CC2)c1C | 99% (inactive) | -0.8 | 104%
12 | CCN(C(=O)CSc1nnc2scc(-c3cccc(OC)c3)n12)c1ccccc1 | 103% (inactive) | 0.2 | 100%
13 | Cc1ccc(Cl)cc1NC(=O)C(C)n1nnc2sc(-c3ccccc3)cc2c1=O (centres undefined) | 65% (active) | -6.8 | 65%
14 | O=C(NCc1ccco1)c1cc(Cl)cc(Cl)c1 | 99% (inactive) | -0.7 | 104%
15 | CCOC(=O)C1(C2(O)C(=O)c3ccccc3C2=O)CCCC1=O (centres undefined) | 75% (active) | -3.1 | 72%
16 | CCOC(=O)c1sc(NC(=O)/C=C/c2ccc(Cl)cc2)cc1C | 102% (inactive) | 0.3 | 106%
17 | Cc1ccc(Cn2c(CNC(=O)c3ccccc3)nc3ccccc32)cc1 | 100% (inactive) | -0.3 | 104%
18 | COc1ccc(OC)c(C(=O)c2ccc(C(=O)O)cc2)c1 | 102% (inactive) | 0.4 | 100%
19 | CCCCCCn1nnc2sc(-c3ccccc3)cc2c1=O | 121% (inactive) | 2.3 | 118%
20 | COc1ccc(OCCOc2ccccc2F)cc1 | 104% (inactive) | 1.2 | 102%
21 | O=C(NNc1ncnc2ccccc12)c1ccncc1 | 106% (inactive) | 0.6 | 101%
22 | O=c1c(Cl)c(Cl)cnn1-c1nc2ccccc2[nH]1 | 48% (active) | -5.8 | 58%
23 | CCCc1nc2c3ccccc3ncn2n1 | 105% (inactive) | 0.4 | 113%
